We go through 36 molecules from the supplement of paper PMC5662767.

Where a name gives a salt, the structure may show the parent alone.

The assay concerns Drosophila S2 cl14 SmoIP sensor cells. Briefly: normalized SmoIP GFP fluorescence (untreated unstimulated = 0%, untreated Hh-stimulated = 100%); higher = more Smo activation sensor fluorescence. Conditions: compound concentration: 2 uM, 24 h.
[1] abbreviates: stimulation: Hh conditioned medium (+Hh).
Where [2] appears, read: stimulation: mock conditioned medium (-Hh).
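Note: flow cytometry read-out as median GFP intensity of gated cells, compounds added 30 min before Hh-conditioned or mock medium, mock-treated cells serving as unstimulated baseline.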

Consider `CCNC(=O)Nc1ccc(-c2nc3c(c(N4CCOC[C@@H]4C)n2)CCN(C2COC2)C3)cc1`, for which the “normalized SmoIP GFP fluorescence” value is, setting by setting: under setting [1], 93.3%; under setting [2], -0.151%.
For the molecule `COc1ccc(CC(C)NCC(O)c2ccc(O)c(NC=O)c2)cc1` (configuration not stated) [formoterol-hemifumarate], the “normalized SmoIP GFP fluorescence” value was 129% under setting [1] and -8.77% under setting [2].
For the molecule `O=C(O)c1ccc(N2C(=O)/C(=C\c3ccc(-c4ccc([N+](=O)[O-])cc4)o3)C=C2c2ccccc2)cc1` [4e1rcat], the “normalized SmoIP GFP fluorescence” value reads like this: under setting [1], 105%; under setting [2], -0.265%.
Turning to `O=C(COc1cccc2c(=O)[nH]ccc12)c1ccccc1`, the “normalized SmoIP GFP fluorescence” value under setting [1] worked out at 139% and the “normalized SmoIP GFP fluorescence” value under setting [2] came to 0.334%.
Consider `CCOC(=O)[C@H](CCc1ccccc1)N[C@H]1CCCN2CCC[C@H](C(=O)O)N2C1=O` [cilazapril-monohydrate-inhibace], for which the “normalized SmoIP GFP fluorescence” value was found to be 111% under setting [1] and 6.28% under setting [2].
As to `CCCC(C)NC(=O)c1ccc(Cl)c(Cl)c1` (configuration not stated), the “normalized SmoIP GFP fluorescence” value under setting [1] was found to be 95.2% and the “normalized SmoIP GFP fluorescence” value under setting [2] was -4.7%.
In the case of `Cc1ccc(=O)n(-c2ccccc2)c1` [pirfenidone], the “normalized SmoIP GFP fluorescence” value under setting [1] came out at 107% and the “normalized SmoIP GFP fluorescence” value under setting [2] is -3.16%.
Regarding `CCCOc1ccc(C(=O)OCCN(CC)CC)cc1N` [proparacaine-hcl], the “normalized SmoIP GFP fluorescence” value is, setting by setting: under setting [1], 111%; under setting [2], -2.48%.
In the case of `COc1cc(N2CCC(N)CC2)ccc1Nc1ncc(Cl)c(-c2c[nH]c3ccccc23)n1`, the “normalized SmoIP GFP fluorescence” value under setting [1] worked out at 113% and the “normalized SmoIP GFP fluorescence” value under setting [2] was -2.48%.
With `Cc1cc2c(F)c(Oc3ncnn4cc(OC[C@@H](C)OC(=O)[C@H](C)N)c(C)c34)ccc2[nH]1` [Brivanib-alaninate], the “normalized SmoIP GFP fluorescence” value is, setting by setting: under setting [1], 117%; under setting [2], 9%.
Take `C/C=C1\[C@H]2C=C(C)C[C@]1(N)c1ccc(=O)[nH]c1C2` [(-)-Huperzine-A]: the “normalized SmoIP GFP fluorescence” value under setting [1] amounted to 139% and the “normalized SmoIP GFP fluorescence” value under setting [2] was -7.42%.
Regarding `CS(=O)(=O)Nc1ccc([N+](=O)[O-])cc1Oc1ccccc1` [nimesulide], the “normalized SmoIP GFP fluorescence” value runs as follows: under setting [1], 109%; under setting [2], -4.35%.
For the molecule `O=C1Nc2ccccc2/C1=C1/Nc2ccccc2C1=O` [Indirubin], the “normalized SmoIP GFP fluorescence” value reads like this: under setting [1], 127%; under setting [2], -11.4%.
Take `O=C(O)c1cc2cccc([N+](=O)[O-])c2[nH]1`: the “normalized SmoIP GFP fluorescence” value under setting [1] was determined as 136% and the “normalized SmoIP GFP fluorescence” value under setting [2] is 24.3%.
The corresponding values for `CN(C)C(=O)C(CCN1CCC(O)(c2ccc(Cl)cc2)CC1)(c1ccccc1)c1ccccc1` [Loperamide-hydrochloride] are 106% and 7.46%.
Regarding `CC(C)NC[C@@H](C(=O)N1CCN(c2ncnc3c2[C@H](C)C[C@H]3O)CC1)c1ccc(Cl)cc1`, the “normalized SmoIP GFP fluorescence” value was 103% under setting [1] and -1.12% under setting [2].
The corresponding values for `CCc1cccc(CC)c1NC(=O)N1Cc2[nH]nc(NC(=O)c3ccc(N4CCN(C)CC4)cc3)c2C1` are 121% and 3.18%.
As for `Cc1onc(-c2ccccc2)c1-c1ccc(S(N)(=O)=O)cc1` [valdecoxib], the “normalized SmoIP GFP fluorescence” value under setting [1] turned out to be 104% and the “normalized SmoIP GFP fluorescence” value under setting [2] is -5.49%.
For the molecule `CN(C)C/C=C/C(=O)Nc1cc2c(Nc3ccc(F)c(Cl)c3)ncnc2cc1O[C@H]1CCOC1`, the “normalized SmoIP GFP fluorescence” value runs as follows: under setting [1], 121%; under setting [2], 7.92%.
With `O=C(Nc1ccccc1-c1cn2c(CN3CCNCC3)csc2n1)c1cnc2ccccc2n1`, the “normalized SmoIP GFP fluorescence” value came out at 107% under setting [1] and 1.57% under setting [2].
The corresponding values for `CN1CCN(C2CCN(C(=O)Nc3cc(Oc4ccc(NC(=O)C5(C(=O)Nc6ccc(F)cc6)CC5)c(F)c4)ccn3)CC2)CC1` [golvatinib-e7050] are 125% and 12.5%.
In the case of `N#Cc1ccc(C(c2ccc(C#N)cc2)n2cncn2)cc1` [Letrozole], the “normalized SmoIP GFP fluorescence” value is 98.8% under setting [1] and -1.88% under setting [2].
`CCNC(=O)c1[nH]nc(-c2cc(Cl)c(O)cc2O)c1-c1ccc(OC)cc1`: the “normalized SmoIP GFP fluorescence” value runs as follows: under setting [1], 188%; under setting [2], 23.1%.
Take `Cc1ccc(-c2c(-c3nn(C)c4ncnc(N5CC[C@H](N6CCCCC6)C5)c34)cnn2C)cc1`: the “normalized SmoIP GFP fluorescence” value by setting is: under setting [1], 114%; under setting [2], -2.71%.
The matching figures for `CC(C(O)c1ccc(O)cc1)N1CCC(Cc2ccccc2)CC1` (configuration not stated) [ifenprodil-tartrate]: 103% and -5.15%.
The corresponding values for `CC(C)(C)NC[C@H](O)COc1nsnc1N1CCOCC1` [timolol-maleate] are 111% and -1.51%.
The matching figures for `COc1cccc(-c2cc(=O)c3ccccc3o2)c1N`: 115% and 2.64%.
Turning to `CN(C)c1ccc(-c2nc3ncc(Cl)c(N4CCN(CC(=O)Nc5nccs5)CC4)c3[nH]2)cc1`, the “normalized SmoIP GFP fluorescence” value turned out to be 125% under setting [1] and 6.74% under setting [2].
Regarding `Cc1cn(-c2cc(NC(=O)c3ccc(C)c(Nc4nccc(-c5cccnc5)n4)c3)cc(C(F)(F)F)c2)cn1` [Nilotinib], the “normalized SmoIP GFP fluorescence” value is 104% under setting [1] and -4.47% under setting [2].
The corresponding values for `COCCc1ccc(OCC(O)CNC(C)C)cc1` (configuration not stated) [metoprolol-tartrate] are 138% and -9.85%.
Turning to `CNCCCC12CCC(c3ccccc31)c1ccccc12` [Maprotiline-hydrochloride], the “normalized SmoIP GFP fluorescence” value was 123% under setting [1] and -0.116% under setting [2].
As to `CN[C@@H](C)C(=O)N[C@H](C(=O)N1CCC[C@H]1C(=O)Nc1snnc1-c1ccccc1)C1CCCCC1`, the “normalized SmoIP GFP fluorescence” value under setting [1] was determined as 85.6% and the “normalized SmoIP GFP fluorescence” value under setting [2] turned out to be 4.68%.
In the case of `COc1ccc([C@@H]2CC(=O)c3c(O)cc(O)cc3O2)cc1O` [Hesperetin], the “normalized SmoIP GFP fluorescence” value by setting is: under setting [1], 111%; under setting [2], -18.9%.
For the molecule `COC(=O)C1=C(C)NC(C)=C(C(=O)OC2CCCN(Cc3ccccc3)C2)C1c1cccc([N+](=O)[O-])c1` (configuration not stated) [benidipine-hydrochloride], the “normalized SmoIP GFP fluorescence” value under setting [1] was 89.9% and the “normalized SmoIP GFP fluorescence” value under setting [2] is -3.9%.
Consider `CCOC(=O)[C@H](CCc1ccccc1)N[C@@H](C)C(=O)N1Cc2cc(OC)c(OC)cc2C[C@H]1C(=O)O` [moexipril-hydrochloride], for which the “normalized SmoIP GFP fluorescence” value was found to be 126% under setting [1] and 3.4% under setting [2].
For the molecule `O=C(O)c1ccc(Nc2ncc3c(n2)-c2ccc(Cl)cc2C(c2c(F)cccc2F)=NC3)cc1`, the “normalized SmoIP GFP fluorescence” value is 271% under setting [1] and 46.7% under setting [2].
